The list is not random: actives were taken first. Their share in the collection is about 11%.
USP28 block – inhibitors of human USP28 deubiquitinase. Q96RU2. purified USP28, Ub-rhodamine cleavage fluorescence, 30 min. inhibition, % at 25 µM. hit rate 3% among 47,000
OTUD3 inh – human OTUD3 deubiquitinase inhibition; hit rate 0.7% among 47,000; Q5T2D3; purified OTUD3, Ub-rhodamine fluorescence, 2 h; inhibition, % at 25 µM
Target sequence (Q5T2D3 whole entry, looked up): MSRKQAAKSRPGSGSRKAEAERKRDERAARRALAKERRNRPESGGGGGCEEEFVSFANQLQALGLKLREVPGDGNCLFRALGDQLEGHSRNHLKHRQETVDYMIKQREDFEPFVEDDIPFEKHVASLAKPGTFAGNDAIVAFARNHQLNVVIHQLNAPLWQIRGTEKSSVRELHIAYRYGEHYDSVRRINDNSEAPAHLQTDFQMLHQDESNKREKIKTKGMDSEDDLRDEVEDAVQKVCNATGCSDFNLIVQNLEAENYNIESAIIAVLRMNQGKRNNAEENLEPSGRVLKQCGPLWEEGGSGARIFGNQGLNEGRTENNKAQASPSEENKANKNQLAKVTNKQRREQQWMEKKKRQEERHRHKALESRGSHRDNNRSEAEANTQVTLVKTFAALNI
USP30 block – blocks human USP30 ubiquitin-rhodamine cleavage. Q70CQ3. purified USP30, Ub-rhodamine cleavage fluorescence. inhibition, % at 25 µM. hit rate 5.3% among 47,000. AID 1645860
USP17 block – blocks human USP17 ubiquitin-rhodamine cleavage; AID 1645855; inhibition, % at 50 µM; hit rate 6.5% among 47,000; purified USP17, Ub-rhodamine cleavage fluorescence, 3 h; A8MUK1
* = called active by the depositor; / = no result given. Cut-off read from the data, not from the text of the source: active = inhibition above about 30%; inactive = the rest.

SMILES	USP28 block	OTUD3 inh	USP30 block	USP17 block
O=S(=O)(Cc1ccc(F)cc1)c1c[nH]c2ccccc12	7	5	-9	28
CCc1ccccc1N1CC(c2nnc(NC(=O)Cc3ccc(C)cc3)s2)CC1=O (centres undefined)	6	4	14	37*
CC1CCCN(S(=O)(=O)c2nn(Cc3ccccc3)cc2C(=O)O)C1 (centres undefined)	0	2	4	-3
Cc1cc2c(cc1C)NC(CC(=O)Nc1ccc(O)cc1)C(=O)N2 (centres undefined)	24	-2	-50	64*
CC(=O)Nc1cccc(NC(=O)c2nc3ccccc3n(C)c2=O)c1	7	8	8	0
CCc1nc2c(NC(=O)Nc3cccc(C(=O)OC)c3)cccn2n1	50*	-1	-3	4
COc1ccc(NC(=O)NC(COC(=O)Nc2ccc(OC)cc2)c2ccccc2)cc1 (centres undefined)	33*	30	95*	60*
O=C1N[C@H](Cc2c[nH]c3ccccc23)C(=O)N[C@H]1Cc1c[nH]c2ccccc12	12	10	36*	22
CCCCCn1c(=O)[nH]c2cc(C(=O)NCCCN3CCN(c4ccc(OC)cc4)CC3)ccc2c1=O	-3	0	6	9
c1ccc(CN(Cc2ccccc2)c2c3c(nc4ncnn24)CCC3)cc1	23	11	39*	13
O=C(Cn1c(CNC(=O)c2ccccc2)nc2ccccc21)Nc1ccc(F)cc1	37*	23	78*	88*
CC1(C)Cc2c(c(N3CCCC3)nc3sc4c(NCc5cccnc5)ncnc4c23)CO1	-12	-6	-15	-6
CC(C)(C)C(=O)[C@@H]1[C@@H](C(=O)c2ccc3c(c2)OCO3)[C@@]2(C(=O)Nc3ccccc32)[C@H]2c3ccccc3C=CN12	31*	1	-67	82*
Cc1ncncc1C(=O)N1CCCC(C)(c2ncc(Cc3ccccc3F)o2)C1 (centres undefined)	14	15	23	9
COc1ccccc1-n1ccn2cc(-c3ccc(C)c(C)c3)nc2c1=O	7	10	16	31*
O=C(c1scc2c1CCCC2)N1CCN(c2ccccc2O)CC1	4	-6	6	0
CCC(=O)Nc1ccc2c(c1)nc(CSc1nccc(C)n1)n2CC	92*	-2	6	-5
COCCCn1c(-c2ccc([N+](=O)[O-])cc2)nc2c(c(=O)c3ccccc3n2C)c1=O	1	-3	-10	10
CC(C)C[C@@H](C(=O)N1CCC(C(=O)O)CC1)n1c(=O)[nH]c2ccccc2c1=O	-6	1	-15	-14
COc1ccc(-c2cc3c(=O)n(CC(=O)Nc4ccccc4C)ccn3n2)cc1	6	10	31*	36*
O=C(Cn1c(=O)n(C2CC2)c(=O)c2nscc21)NCCC1=CCCCC1	-17	-17	-73	-32
Cc1cccc2cc(CN(Cc3ccc4c(c3)OCO4)C(=O)NCc3ccccc3)c(=O)[nH]c12	23	13	36*	20
O=C(Nc1cc(F)c2nc(N3CCOCC3)ccc2c1)C1CCC1	-2	-8	-40	42*
COc1cccc(NC(=O)CCc2c(C)nc3c(c2C)c(=O)n(C)c(=O)n3C)c1	37*	5	35*	14
Cc1ccc(NC(=O)C2C3C=CC4(O3)C2C(=O)N(CCc2ccccc2)C4C(=O)NC2CCCCC2)cc1C (centres undefined)	8	18	28	30*
SMILES	USP28 block	OTUD3 inh	USP30 block	USP17 block
CC(NC(=O)CCC(=O)N1Cc2cccn2-c2ccccc21)c1ccccc1 (centres undefined)	6	-2	-26	0
O=C(Nc1ccc(-c2cn3ccsc3n2)cc1)c1ccccc1Br	17	13	37*	17
CCOC(=O)c1ccc(NC(=O)CSc2nnc(CNC(=O)c3cccs3)o2)cc1	4	5	18	50*
c1csc(-c2nc(NC3CCCCC3)c3ccccc3n2)c1	-7	-21	-4	13
COc1ccccc1OC(C)C(=O)Nc1ccc2c(c1)NC(=O)CO2 (centres undefined)	-3	-10	3	-18
COc1ccc(Cl)c(NC(=O)C2CC(=O)Nc3cc(C)nn32)c1 (centres undefined)	8	8	12	15
Cc1ccc(S(=O)(=O)N2CCOCC2)cc1N1C(=O)CC2(CCCCC2)CC1=O	-16	-14	-40	-27
O=C(CCCn1c(=O)c2ccccc2n(CC(=O)Nc2ccc(Br)cc2F)c1=O)NCc1ccccc1Cl	15	11	-15	41*
O=C(c1cn2cc(Cl)ccc2n1)N1CCC(Cc2ccccc2)CC1	20	17	30*	21
Clc1ccc(Cn2cccc2)cn1	-7	-5	-20	-7
O=C(Oc1ccc(F)cc1)c1cc(-c2ccc3c(c2)OCCO3)on1	2	7	0	4
COc1cccc(NC(=O)CN2CCC3(CC2)Nc2ccccc2C2=NCCN23)c1	2	-11	-43	-1
O=C(NCc1ccco1)c1ccc(Oc2cc(Cl)cc(Cl)c2)o1	/	2	/	37*
CCOC(=O)COc1nc(-c2cccs2)cc(C(F)(F)F)c1C#N	9	12	10	22
Cc1cc(C)cc(NC(=O)Cc2nc(-c3ccccn3)n[nH]2)c1	-10	-4	-1	-52
CC1=CN2C(=N)/C(=C/c3cc(C)n(-c4cccc(F)c4)c3C)C(=O)N=C2S1	-44	-178	-112	-130
CC(C)CC(O)C(=O)O (centres undefined)	-4	-3	17	-5
O=C(CCc1nnc2n(Cc3ccccc3)c(=O)c3ccccc3n12)N1CCC(Cc2ccccc2)CC1	22	11	38*	14
O=C(Nc1ccc(F)cc1F)C(Cc1c[nH]c2ccccc12)N1CCS(=O)(=O)CC1 (centres undefined)	6	6	1	0
COc1cc(C(=O)OCC(=O)N2CCC(Cc3ccccc3)CC2)c([N+](=O)[O-])cc1OC	21	18	44*	-4
COCCn1c(SCC(=O)c2ccc(F)cc2)nc2ccccc21	1	23	10	36*
Cc1cccc(CNS(=O)(=O)c2ccc(-c3cc(C(F)(F)F)on3)s2)c1	10	14	19	43*
Cc1cccc(OCc2nnc(SCC(=O)Nc3cccc(F)c3C)o2)c1	44*	2	25	0
Cn1cc(C(=O)NCc2ccc3c(c2)OCO3)c(S(=O)(=O)N2CCCCCC2)n1	3	6	-7	-7
Cc1ccc(O)c(-c2cc(C(=O)Nc3ccccc3Cl)[nH]n2)c1	6	-7	27	68*
